High-throughput results (PubChem)
JMJD2A Tudor: inhibitors of human JMJD2A Tudor domain. AlphaScreen JMJD2A-Tudor / H3K4me3 peptide binding. actives 4.4% (n = 390,000). AID 504339. Potency, µM (highest dose often 114 µM), actives largely listed as inhibitors; further: nearly all actives have a fitted effect of over 50% in size
HP1b binding inh: inhibitors of HP1-beta chromodomain binding to methylated histone tails | AID 540317 | P83916 | actives 0.56% (n = 390,000) | Potency, µM (doses to about 114 µM), hits mostly inhibitors | AlphaScreen HP1-beta / biotin-H3K9me3 peptide binding; further: nearly all actives have a fitted effect of over 70% in size
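HP1-beta protein (50 nM final) preincubated 30 min at room temperature with biotinylated H3(1-18)K9me3 peptide (50 nM) in PBS pH 7.4, 0.01% Tween-20, then compound added for 30 min. AlphaScreen streptavidin donor/nickel chelate acceptor beads (10 ug/mL final), 30 min dark, luminescence read.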
BAZ2B inh: BAZ2B (human) inhibition. Q9UIF8. AlphaScreen BAZ2B-H3K14Ac peptide displacement. Potency, µM (doses to about 114 µM), most hits filed as inhibitors. actives 4.4% (n = 360,000); further: nearly all actives have a fitted effect of over 60% in size
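BAZ2B (50 nM) with biotin-H3(5-23)K14Ac peptide (50 nM) in PBS pH 7.4, 0.01% Tween-20, preformed 30 min, then compound 30 min at room temperature; top concentration 110uM. AlphaScreen streptavidin donor/nickel chelate acceptor beads (10 ug/mL final), 20 min dark, signal read.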
L3MBTL1 inh: blocks human L3MBTL1. Q9Y468. AlphaScreen L3MBTL1–H3K9me1 peptide binding. AID 485360. actives 0.66% (n = 230,000). Potency, µM (series often up to 57.1 µM), most hits filed as inhibitors; further: nearly all actives have a fitted effect of over 60% in size
Target sequence (Q9Y468 whole entry, looked up): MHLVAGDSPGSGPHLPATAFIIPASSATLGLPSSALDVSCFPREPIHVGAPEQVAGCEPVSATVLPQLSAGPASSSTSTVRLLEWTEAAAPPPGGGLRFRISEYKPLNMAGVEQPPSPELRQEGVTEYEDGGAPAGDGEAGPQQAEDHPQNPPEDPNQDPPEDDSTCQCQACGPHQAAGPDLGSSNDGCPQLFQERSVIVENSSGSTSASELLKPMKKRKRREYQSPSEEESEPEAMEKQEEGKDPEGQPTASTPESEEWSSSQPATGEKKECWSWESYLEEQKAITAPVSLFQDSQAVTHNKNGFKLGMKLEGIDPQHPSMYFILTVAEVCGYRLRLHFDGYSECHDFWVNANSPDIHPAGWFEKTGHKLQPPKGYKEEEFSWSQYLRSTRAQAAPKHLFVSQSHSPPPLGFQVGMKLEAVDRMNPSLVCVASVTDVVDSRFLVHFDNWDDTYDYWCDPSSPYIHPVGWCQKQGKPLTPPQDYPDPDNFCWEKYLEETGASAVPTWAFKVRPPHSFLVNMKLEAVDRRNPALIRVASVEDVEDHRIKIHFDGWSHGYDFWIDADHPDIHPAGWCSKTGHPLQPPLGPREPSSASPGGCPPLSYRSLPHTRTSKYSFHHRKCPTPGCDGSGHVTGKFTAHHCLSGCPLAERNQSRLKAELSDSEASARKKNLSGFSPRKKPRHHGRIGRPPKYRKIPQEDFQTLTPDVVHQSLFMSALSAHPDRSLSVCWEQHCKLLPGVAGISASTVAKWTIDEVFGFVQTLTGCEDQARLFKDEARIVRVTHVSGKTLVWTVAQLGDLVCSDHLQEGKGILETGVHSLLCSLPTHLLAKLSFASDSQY
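First, the protein-peptide complex forms for 30 min at room temperature (L3MBTL1 50 nM, biotinylated H3K9me1 peptide 75 nM). Next, compounds are pin-transferred and incubated 30 min. Finally, AlphaScreen beads are added and read after 30 min.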
G9a block: inhibitors of human histone lysine methyltransferase G9a; actives 8.8% (n = 350,000); Potency, µM (highest dose often 102 µM), hits mostly inhibitors; Q96KQ7; G9a H3K9 monomethylation, AlphaScreen, 2 h; further: nearly all actives have a fitted effect of over 75% in size
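G9a (20 nM) preincubated 15 min RT with compounds, then 500 nM biotinylated H3K9 peptide and 20 uM SAM added; 2 h RT reaction. Monomethyl-H3K9 product detected by AlphaScreen with anti-H3K9me1 antibody, streptavidin donor and anti-rabbit IgG acceptor beads.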
GLS inh: glutaminase GLS (human) inhibition; O94925; GLS enzymatic activity, qHTS titration; Potency, µM (series often up to 45.5 µM), most hits filed as inhibitors; actives 0.21% (n = 410,000); AID 624170
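Enzyme dispensed in phosphate buffer (45 mM, pH 8.2, 0.02% Tween-20), compounds pinned in, then 1 mM L-glutamine solution and the glutamate oxidase–HRP–Amplex Red mix added; fluorescence read immediately and again after 30 min at room temperature.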
Of the large screens only hits and unclear results are named; the others gave an inactive call. Compounds with a hit are over-represented: about 10% of the library has one in this group of screens. The call rests on the fitted dose curve; in most records, active means well fitted curve in the direction sought with a large enough effect; inconclusive means small, poorly fitted or top-dose-only effect, or another doubt; inactive means no such curve, though single readings can be large; an effect the other way counts as inactive or inconclusive.

O=C(CCCN1C(=O)/C(=C\c2cccs2)SC1=S)Nc1cc([N+](=O)[O-])ccc1O	BAZ2B inh inconclusive (no result: L3MBTL1 inh)
COc1ccc(/C=C2\SC(=S)N(Cc3cccnc3)C2=O)cc1C	JMJD2A Tudor inconclusive, BAZ2B inh 10µM, G9a block 11µM
COc1cccc(-c2nc(NCc3ccccc3)c3ccccc3n2)c1O	none (no result: L3MBTL1 inh)
Cc1ccc(C(=O)COC(=O)CCC(=O)Nc2ccc(Oc3ccccc3)cc2)cc1	none (no result: L3MBTL1 inh)
COc1ccc(NC(=O)C2CCCN(c3ncnc4c3nc3n4CCCCC3)C2)c(OC)c1 (stereo not given)	none (no result: L3MBTL1 inh)
Cc1ccc2[nH]c(=O)c(C(c3nnnn3CC3CCCO3)N3CCCc4ccccc43)cc2c1 (stereo not given)	JMJD2A Tudor inconclusive, BAZ2B inh inconclusive, G9a block 50µM
COc1cc(/C=N/n2c(COc3ccccc3)n[nH]c2=S)cc(Br)c1O	JMJD2A Tudor 13µM, G9a block 1.3µM (no result: L3MBTL1 inh)
Cc1ccc(C)c(NC(=O)c2cnc3n(c2=O)CCS3)c1	G9a block 56µM
CSc1cccc(NC(=O)c2nnn(CC(=O)Nc3cc(C)cc(C)c3)c2N)c1	JMJD2A Tudor 14µM, GLS inh inconclusive (no result: L3MBTL1 inh)
CC(=O)N[C@@H](CCC(=O)O)C(=O)O	none (no result: JMJD2A Tudor, HP1b binding inh, BAZ2B inh, L3MBTL1 inh)
CCN(CC)c1ccc(C(=S)NC2CCCCC2)cc1	JMJD2A Tudor inconclusive, HP1b binding inh 32µM, BAZ2B inh 22µM
O=C(NCc1ccco1)c1cc2cc(Br)ccc2o1	JMJD2A Tudor inconclusive, HP1b binding inh inconclusive, BAZ2B inh inconclusive, G9a block 8.9µM (no result: L3MBTL1 inh)
COc1ccc(CCNc2nc(-c3ccc(O)cc3)cs2)cc1OC	JMJD2A Tudor inconclusive, BAZ2B inh inconclusive, G9a block 22µM
CCN1CCCC(OC(=O)C(c2ccccc2)c2ccccc2)C1 (stereo not given)	none
c1ccc2c(c1)OC(CCCN1CCCCC1)c1ccccc1S2 (stereo not given)	L3MBTL1 inh inconclusive
CCc1nc(N)nc(N)c1-c1ccc(N(C)Cc2ccccc2)c([N+](=O)[O-])c1	JMJD2A Tudor 44.7µM (no result: BAZ2B inh, L3MBTL1 inh, G9a block)
CCN(CC)CCn1c2c(c(SCC(=O)Nc3cc(C)cc(C)c3)nc1=O)CCC2	none
COc1cccc(/C=N/NC(=O)CCn2nnc3ccccc32)c1	none
CCN1CCN(c2nc3c(S(=O)(=O)c4ccc(Br)cc4)nnn3c3ccsc23)CC1	none (no result: L3MBTL1 inh)
O=C(COc1cccc2cccnc12)NNC(=S)Nc1ccccc1	G9a block 18µM (no result: JMJD2A Tudor, HP1b binding inh, L3MBTL1 inh, GLS inh)
Cc1ccc(C23CC4CC(CC(NC(=O)NCCN(C)C)(C4)C2)C3)cc1	G9a block inconclusive (no result: L3MBTL1 inh)
CCOC(=O)C1(Cc2ccccc2C)CCCN(Cc2cn(C)nc2C)C1 (stereo not given)	none (no result: G9a block)
Fc1cnc(N2CCN(c3ccccc3)CC2)nc1N1CCN(c2ccccc2)CC1	BAZ2B inh inconclusive, G9a block 50µM
O=C(CNC1CCCC1)Nc1ccc(N2CCCCCC2)cc1	JMJD2A Tudor 2.8µM, HP1b binding inh 40µM, BAZ2B inh 22µM, G9a block 5.6µM, GLS inh inconclusive
Nc1cc(-c2ccccc2)nn1S(=O)(=O)c1ccc(Br)cc1	G9a block 50µM (no result: L3MBTL1 inh)
COc1ccccc1NC1=C(N2CCCCC2)C(=O)c2ccccc2C1=O	JMJD2A Tudor 40µM, HP1b binding inh inconclusive, BAZ2B inh 32µM, G9a block 6.3µM
COc1ccc(NC(=O)c2nc(SCc3ccccc3F)ncc2Cl)cc1	none (no result: L3MBTL1 inh)
O=C(CNS(=O)(=O)c1ccccc1)NCc1ccco1	G9a block 79µM (no result: L3MBTL1 inh)
COc1cccc(CNC(=O)Cc2csc3ccccc23)c1OC	none (no result: L3MBTL1 inh)
CC(Sc1nnc(-c2ccco2)n1N)C(=O)NCC1CCCO1 (stereo not given)	none
O=C(CC(c1ccc(F)cc1)c1ccco1)N1CCCC1 (stereo not given)	G9a block 40µM
O=c1[nH]c(=S)[nH]c2sc3c(c12)CCCCCC3	JMJD2A Tudor inconclusive, G9a block 2.2µM
O=C1C=C(Nc2ccc(F)cc2)c2ccccc2C1=O	BAZ2B inh inconclusive, G9a block 7.9µM
O=C(CCN1C(=O)/C(=C\c2ccccc2)SC1=S)Nc1ccc(C(=O)O)cc1	JMJD2A Tudor inconclusive, BAZ2B inh 56.2µM, G9a block inconclusive (no result: L3MBTL1 inh)
Cc1ccc(CC(CC(=O)O)C(=O)Nc2ccc(Cl)cc2)cc1 (stereo not given)	none
O=S(=O)(O)c1nc2ccccc2n1CCOc1ccccc1	G9a block 50µM
CC(Cc1ccccc1)NC(=O)c1cc([N+](=O)[O-])ccc1Cl (stereo not given)	none
O=C(CSc1ncn[nH]1)Nc1ccc(Cl)c(Cl)c1	G9a block 45µM
Cc1ccc(C)c(N2CCN(C(=O)c3cn(CC(C)C)c(=O)c4c3c3ccccc3n4C)CC2)c1	G9a block inconclusive (no result: L3MBTL1 inh)
CCCN(C(=O)Cc1nc(N)n[nH]1)C1(C(=O)Nc2ccccc2C)CCCCC1	JMJD2A Tudor inconclusive, BAZ2B inh 45µM, L3MBTL1 inh inconclusive
COc1cccc(-c2nc(N3CCCCC3C)c3ccccc3n2)c1O (stereo not given)	JMJD2A Tudor 40µM, BAZ2B inh inconclusive, G9a block 45µM
O=C(NCc1ccc(F)cc1)c1ccc2c(c1)nc1n2CCCCC1	none (no result: L3MBTL1 inh)
COc1ccc(-c2nc3ccc(NS(=O)(=O)c4ccc(C)cc4)cc3o2)cc1	none (no result: L3MBTL1 inh)
CC(=O)Nc1ccc2nc(NC(=O)C(Cl)(Cl)Cl)sc2c1	G9a block 50µM
CCSC1=NC2(CCN(C(=O)NC3CCCCC3)CC2)N=C1c1ccc(OC)cc1	none (no result: L3MBTL1 inh)
CCCCN1C(=O)NC2NC(=O)NC21 (stereo not given)	JMJD2A Tudor inconclusive, BAZ2B inh 20µM, G9a block 25µM
COc1ccc(N2CCN(C3CCCN(S(=O)(=O)c4ccc(C)cc4C)C3)CC2)cc1 (stereo not given)	JMJD2A Tudor 32µM, HP1b binding inh inconclusive, BAZ2B inh 25µM, G9a block 35µM (no result: L3MBTL1 inh)
CCCn1c(/C=C/c2cc[n+](C)cc2)nc2ccccc21	JMJD2A Tudor inconclusive, BAZ2B inh inconclusive, G9a block 40µM
